“And” between values parts separate entries of the source, which are not always exact repeats. Equal values may be shown once. This is part of a sample that, as a whole, favours compounds with a hit. Of some 83,000 tested, about 20% had one in any assay.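 Values shown are percent growth following 48 h exposure of cells in 96-well plates to a single concentration of compound; below 10 was considered active.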 The source made the active and inactive calls.
Experiments:
Assay in all cases: NCI-60 one-dose screen, 48 h (100 = growth as untreated, 0 = no growth, -100 = all killed)
Conditions in all cases: 10 µM unless noted
HCT-15 colon = system: HCT-15 colon
HT29 colon = system: HT29 colon
SNB-75 CNS = system: SNB-75 CNS
SNB-19 CNS = system: SNB-19 CNS
U251 CNS = system: U251 CNS
PC-3 prostate = system: PC-3 prostate
SK-MEL-5 melanoma = system: SK-MEL-5 melanoma
UACC-62 melanoma = system: UACC-62 melanoma
LOX IMVI melanoma = system: LOX IMVI melanoma
SK-MEL-28 melanoma = system: SK-MEL-28 melanoma

Measured: growth

CCCN1C(=O)/C(=c2\sc3n(c2=O)C2C(NN=3)N(CC)C(=O)N2CC)c2ccccc21 (stereo not given)
active: HT29 colon 3.33%
inactive: HCT-15 colon 12.5% | SNB-75 CNS 17.2% | SNB-19 CNS 27.7% | U251 CNS 17.6% | PC-3 prostate 32.9% | SK-MEL-5 melanoma 14.3% | UACC-62 melanoma 24.7% | LOX IMVI melanoma 17.1% | SK-MEL-28 melanoma 48.1%

Cc1ccc(-c2nc([P+](c3ccccc3)(c3ccccc3)c3ccccc3)c(Nc3ccccc3)o2)cc1
active: HCT-15 colon 1.96% | HT29 colon -2.08% | SNB-75 CNS -31.6% | SNB-19 CNS 2.16% | U251 CNS -16.2% | PC-3 prostate 4.11% | SK-MEL-5 melanoma -87.4% | UACC-62 melanoma -25.8% | LOX IMVI melanoma -8.29% | SK-MEL-28 melanoma -42.3%

Cc1ccc(Nc2nc(-c3cc(O)c(C)c(C)c3O)cs2)cc1
inactive: HCT-15 colon 76.7% | HT29 colon 112% | SNB-75 CNS 102% | SNB-19 CNS 110% | U251 CNS 97.2% | PC-3 prostate 71% | SK-MEL-5 melanoma 97.6% | UACC-62 melanoma 92.7% | LOX IMVI melanoma 75.1% | SK-MEL-28 melanoma 115%

O/N=C(/c1ccccc1)c1ccc2c3c(cccc13)CC2
inactive: HCT-15 colon 84.7% and 77.3% | HT29 colon 97.5% and 86.4% | SNB-75 CNS 74.8% and 58.4% | SNB-19 CNS 98.5% and 94.1% | U251 CNS 90.1% and 89.3% | PC-3 prostate 80% and 77.5% | SK-MEL-5 melanoma 98.1% and 91.1% | UACC-62 melanoma 84.6% and 74.7% | LOX IMVI melanoma 89.6% and 89.1% | SK-MEL-28 melanoma 92.8% and 87.5%

CCOC(=O)c1nc2c3ccccc3cnn2c1C(=O)c1ccc(OC)cc1
inactive: HCT-15 colon 96.4% | HT29 colon 98.4% | SNB-75 CNS 88.6% | SNB-19 CNS 90.7% | U251 CNS 89.9% | PC-3 prostate 90.9% | SK-MEL-5 melanoma 97.1% | UACC-62 melanoma 95.5% | LOX IMVI melanoma 94% | SK-MEL-28 melanoma 120%

CC1(C)C(N)=Nc2cc(OCCCCN3Cc4ccccc4C3)c(OCC3CC3)cc21
inactive: HCT-15 colon 36.2% | HT29 colon 27.6% | SNB-75 CNS 78.9% | SNB-19 CNS 81.9% | U251 CNS 56.3% | PC-3 prostate 98.5% | SK-MEL-5 melanoma 57.7% | UACC-62 melanoma 82.7% | LOX IMVI melanoma 26.4% | SK-MEL-28 melanoma 54.4%

COCCn1cc(-c2csc(-c3cn(C)c4ccc(F)cc34)n2)c2cccnc21
inactive: HCT-15 colon 27.9% | HT29 colon 35.5% | SNB-75 CNS 76.4% | SNB-19 CNS 82.6% | U251 CNS 65.5% | PC-3 prostate 46.5% | SK-MEL-5 melanoma 72.7% | UACC-62 melanoma 79.9% | LOX IMVI melanoma 25.8% | SK-MEL-28 melanoma 79.8%

C=C(C)[C@@H]1CC[C@]2(C(=O)N3CCN(C)CC3)CC[C@]3(C)[C@H](CC[C@@H]4[C@@]5(C)CC(CCCNC(C)=O)(CCCNC(C)=O)[C@H](OC(C)=O)C(C)(C)[C@@H]5CC[C@]43C)[C@@H]12
inactive: HCT-15 colon 86.8% | HT29 colon 83% | SNB-75 CNS 89.2% | SNB-19 CNS 99% | U251 CNS 98.2% | PC-3 prostate 74.9% | SK-MEL-5 melanoma 91.5% | UACC-62 melanoma 99.3% | LOX IMVI melanoma 97.8% | SK-MEL-28 melanoma 103%

OCc1cc(CN2CCCCC2)c(O)c2ncccc12
inactive: HCT-15 colon 20% | HT29 colon 41.6% | SNB-75 CNS 81.1% | SNB-19 CNS 57.3% | U251 CNS 40.5% | PC-3 prostate 46.9% | SK-MEL-5 melanoma 74.2% | UACC-62 melanoma 55.3% | LOX IMVI melanoma 37.3% | SK-MEL-28 melanoma 60.7%

COC1=CC(c2ccc[nH]2)=N/C1=C\c1[nH]c(C)c(C(=O)Oc2ccccc2)c1C
inactive: SNB-19 CNS 20.9% | PC-3 prostate 17.6%
active: HCT-15 colon -35.1% | HT29 colon -15.7% | SNB-75 CNS -16.6% | U251 CNS -16.5% | SK-MEL-5 melanoma -99.9% | UACC-62 melanoma -62.8% | LOX IMVI melanoma -86.1% | SK-MEL-28 melanoma -77.9%

C=C1C(=O)O[C@@H]2[C@H]3[C@H](COC(C)=O)[C@@H](OC(C)=O)C[C@H]3C(=C)[C@@H](O)C[C@@H]12
inactive: HCT-15 colon 91.5% | HT29 colon 89.6% | SNB-75 CNS 74.8% | SNB-19 CNS 93.7% | U251 CNS 89.9% | PC-3 prostate 88.9% | SK-MEL-5 melanoma 89.2% | UACC-62 melanoma 85% | LOX IMVI melanoma 93% | SK-MEL-28 melanoma 106%

Cc1[nH]c(C(=O)Nc2nc3ccc(NC(=O)CCN)cc3s2)c(Cl)c1Cl
inactive: HCT-15 colon 83.2% | HT29 colon 88.9% | SNB-75 CNS 81.6% | SNB-19 CNS 78.6% | U251 CNS 47.1% | PC-3 prostate 65.5% | SK-MEL-5 melanoma 83.8% | UACC-62 melanoma 44.4% | LOX IMVI melanoma 19.7% | SK-MEL-28 melanoma 97.8%

O=C1c2cccc3cccc(c23)C(=O)N1N1C(=O)c2cccc3c(N4CCNCC4)ccc(c23)C1=O
inactive: HCT-15 colon 50.6% | HT29 colon 87.3% | SNB-75 CNS 92.2% | SNB-19 CNS 88.5% | U251 CNS 86.3% | PC-3 prostate 85.1% | SK-MEL-5 melanoma 92.8% | UACC-62 melanoma 95.7% | LOX IMVI melanoma 86.5% | SK-MEL-28 melanoma 109%

CN(C)C1CCN(C(=O)c2ccc(NC(=O)Nc3ccc(-c4nc(N5CCOCC5)c5cccn5n4)cc3)cc2)CC1
inactive: HCT-15 colon 40.5%
active: HT29 colon 6.06% | SNB-75 CNS -40.5% | SNB-19 CNS 3% | U251 CNS 5.17% | PC-3 prostate 3.69% | SK-MEL-5 melanoma -63.6% | UACC-62 melanoma -43.5% | LOX IMVI melanoma -2.24% | SK-MEL-28 melanoma -22.4%

O=C(NNc1ccccc1)c1ccccc1
inactive: HCT-15 colon 47.7% and 40.7% | HT29 colon 85.5% and 84.8% | SNB-75 CNS 70.6% and 87.6% | SNB-19 CNS 95% and 99.3% | U251 CNS 90.8% | PC-3 prostate 75.1% and 53.8% | SK-MEL-5 melanoma 98.8% and 100% | UACC-62 melanoma 29.6% and 30.9% | LOX IMVI melanoma 58.4% and 52.7% | SK-MEL-28 melanoma 89.8% and 108%

COc1cc(/C=C2/C=C(c3ccc(C(C)(C)C)cc3)N(CCc3ccc(S(N)(=O)=O)cc3)C2=O)cc(OC)c1OC
inactive: HCT-15 colon 30.3% | SNB-75 CNS 65.9% | SNB-19 CNS 69% | U251 CNS 41.7% | SK-MEL-5 melanoma 32.1% | UACC-62 melanoma 59% | LOX IMVI melanoma 42.2% | SK-MEL-28 melanoma 61.9%
active: HT29 colon 8.93% | PC-3 prostate 8.07%

COC(=O)N/N=C/c1c[n+]([O-])c2ccccc2[n+]1[O-]
inactive: HCT-15 colon 106% | HT29 colon 106% | SNB-75 CNS 100% | SNB-19 CNS 104% | U251 CNS 96.6% | PC-3 prostate 86% | SK-MEL-5 melanoma 114% | UACC-62 melanoma 101% | LOX IMVI melanoma 97.7% | SK-MEL-28 melanoma 105%

CC1=CC(C)(C)NC(=S)N1c1ccc(Cl)cc1
inactive: HCT-15 colon 96.9% and 88.8% | HT29 colon 103% | SNB-75 CNS 91.3% and 108% | SNB-19 CNS 96.7% and 96.9% | U251 CNS 98.7% and 102% | PC-3 prostate 94% and 85.1% | SK-MEL-5 melanoma 100% and 103% | UACC-62 melanoma 94.6% and 84.9% | LOX IMVI melanoma 95.2% and 97.7% | SK-MEL-28 melanoma 101% and 105%

CCC(=C(c1ccc(OCCCN(C)C)cc1)c1ccc(OCCCN(C)C)cc1)c1ccc(Cl)cc1
active: HCT-15 colon -83.3% | HT29 colon -74.5% | SNB-75 CNS -96.6% | SNB-19 CNS -88.3% | U251 CNS -83.4% | PC-3 prostate -66.2% | SK-MEL-5 melanoma -96.3% | UACC-62 melanoma -80% | LOX IMVI melanoma -84.3% | SK-MEL-28 melanoma -89.8%

CN1CCN(C(=O)OCc2nc3c(N4CCOCC4)nc(Cl)nc3n2C)CC1
active: HCT-15 colon -55.4% | HT29 colon -67.7% | SNB-75 CNS -21.7% | U251 CNS -14.1% | PC-3 prostate -16.9% | SK-MEL-5 melanoma -12.8% | UACC-62 melanoma -78% | LOX IMVI melanoma -96.2% | SK-MEL-28 melanoma -95.5%
inactive: SNB-19 CNS 57.9%

COc1cccc(NC(=O)c2sc3nc(C)c(C(O)c4ccccc4)cc3c2N)c1 (stereo not given)
active: U251 CNS 8.92% | SK-MEL-5 melanoma -17.2%
inactive: HCT-15 colon 14.6% | HT29 colon 13.3% | SNB-75 CNS 54.2% | SNB-19 CNS 27.6% | PC-3 prostate 23.5% | UACC-62 melanoma 32% | LOX IMVI melanoma 36.1% | SK-MEL-28 melanoma 64.9%

Clc1ccc(Nc2nc(Nc3ccc(Cl)cc3)nc(Nc3ccc(-c4cc(-c5cccc(Cl)c5)on4)cc3)n2)cc1
inactive: HCT-15 colon 89.8% | HT29 colon 105% | SNB-75 CNS 99.4% | SNB-19 CNS 101% | U251 CNS 79% | PC-3 prostate 86.7% | SK-MEL-5 melanoma 88% | UACC-62 melanoma 105% | LOX IMVI melanoma 79.4% | SK-MEL-28 melanoma 108%

CN1CCN(c2ccc(/C=C/C(=O)c3ccc(O)cc3)cc2)CC1
inactive: HCT-15 colon 91.1% | HT29 colon 100% | SNB-75 CNS 85.6% | SNB-19 CNS 99.6% | U251 CNS 86.7% | PC-3 prostate 93.1% | SK-MEL-5 melanoma 94.1% | UACC-62 melanoma 92.7% | LOX IMVI melanoma 95.4% | SK-MEL-28 melanoma 98.8%

COc1cc(CNC(=O)CCCC/C=C/C(C)C)ccc1OCc1cn(-c2ccc([N+](=O)[O-])cc2)nn1
inactive: HCT-15 colon 96.2% | HT29 colon 98.1% | SNB-75 CNS 83.9% | SNB-19 CNS 97.4% | U251 CNS 86.4% | PC-3 prostate 78% | SK-MEL-5 melanoma 76.1% | UACC-62 melanoma 69.3% | LOX IMVI melanoma 89.5% | SK-MEL-28 melanoma 102%

COc1ccc(Oc2nc(Nc3ccc(N4CCOCC4)cc3)ncc2NC(=O)c2cc(OC)cc(OC)c2)cc1
inactive: HCT-15 colon 67.7% | HT29 colon 72% | SNB-75 CNS 79.1% | SNB-19 CNS 87.4% | U251 CNS 82.7% | PC-3 prostate 67.5% | SK-MEL-5 melanoma 77.2% | UACC-62 melanoma 87.8% | LOX IMVI melanoma 84.7% | SK-MEL-28 melanoma 100%
